# High-throughput results from PubChem.
# MITF TRPM1 inh = inhibitors of MITF-driven TRPM1 promoter in melanoma cells; SK-MEL-5 TRPM1 promoter luciferase, 24 h; inhibition, % at 12.5 µM; 0.83% of 330,000 active;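 active = mean inhibition across replicates of 60% or more, whatever share of single replicates reaches that level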
# Peg3 promoter = Peg3 promoter activity inhibition; HeLa PEG-Prom luciferase reporter, luminescence, overnight; inhibition, % at 20 µM; 1.7% of 360,000 active; AID 588405;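 active = inhibition of at least 50% at 20 µM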
# TROY NFkB inh = TROY signaling inhibition; inhibition, % at 10 µM; AID 1347056; Q293 LMP1-TROYcd NF-kB luciferase reporter, 4 h; 0.98% of 360,000 active;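 active = compounds whose plate-normalised and pattern-corrected inhibition of the luciferase reporter signal at the single screening dose is 50% or more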
# Shn3 inh set2 = inhibitors of Schnurri-3 3'UTR reporter in osteoblasts; Clone20 osteoblast Shn3 3'UTR firefly luciferase, 24 h; inhibition, % at 12.5 µM; 0.52% of 360,000 active;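 active = mean inhibition of at least 75% with every replicate also reaching 75%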;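 also: 0% = median of neutral control wells and 100% = pilot-screen positive control compound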
# EBV LMP1 NFkB = inhibitors of Epstein-Barr LMP1-induced NF-kappaB reporter; LMP1-induced NF-kappaB luciferase reporter cells, luminescence; inhibition, % at 12.5 µM; 0.69% of 350,000 active; in the data active = inhibition above about 41%;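 also: 0% = neutral control wells and 100% = reference inhibitor control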
# TWEAK-Fn14 inh = TWEAK-Fn14 signaling inhibition; TWEAK-stimulated Fn14 reporter cells, luciferase luminescence, 8 h; inhibition, % at 10 µM; 2% of 360,000 active; AID 1159606; in the data active = inhibition above about 50%
# * marks the source's active call; other numbers are inactive results; . = no result given. Shown are actives, neighbours in structure and some others; about 4.1% of the full set was active somewhere.
SMILES,MITF TRPM1 inh,Peg3 promoter,TROY NFkB inh,Shn3 inh set2,EBV LMP1 NFkB,TWEAK-Fn14 inh
COc1cc2cnc(CCO[C@H]3CCCCO3)cc2cc1OC,-10.7,-16.9,52.1*,2.4,6.0,31.1
CC1(C)N=C(N)NC(Nc2ccccc2Cl)=N1,-13.0,-0.4,1.1,42.2,3.3,-19.6
COc1cc(O)cc(O)c1C(=O)/C=C/c1ccccc1,18.7,23.6,4.5,-6.2,-2.8,78.2*
Cc1cc([N+](=O)[O-])ccc1NC(=O)CSc1nncn1-c1ccccn1,-6.0,10.0,-0.4,-2.4,-12.0,-18.7
Cc1ccc(N2C(=O)c3ccccc3C2C(=O)c2ccc(C)c(C)c2O)cc1 (stereo not drawn),-2.8,-38.9,-41.1,4.4,-4.6,2.3
Cc1nc2sc(-c3ccccc3)cc2c(=O)n1N,45.1,58.0*,61.1*,.,62.4*,94.0*
COCCNC(=O)C(=O)c1c(-c2ccccc2)[nH]c2ccccc12,13.3,-52.4,-11.6,-41.8,-13.8,11.1
N#Cc1ccc(NC(=O)CSc2cn[nH]n2)cc1,-5.5,-1.7,-2.6,1.4,-1.8,90.4*
C#CCn1c(=NC(=O)c2ccc(S(=O)(=O)N3CCc4ccccc4C3)cc2)sc2cc(S(N)(=O)=O)ccc21,90.4*,102.7*,6.8,97.3*,12.5,10.3
O=C(Nc1ccc(NC(=O)c2cccnc2Cl)cc1)c1cccc(Cl)c1,-55.6,-133.8,-40.5,-46.4,2.0,-10.3
Cc1ccc(NC(=O)CCC(=O)N/N=C/c2ccc([N+](=O)[O-])o2)cc1C,79.1*,-6.1,5.3,.,-4.3,-11.9
O=C(CSc1nc2ncc(Br)cc2[nH]1)Nc1ccccc1-c1ccccc1,11.1,53.1*,48.5,14.7,0.0,4.1
CCOC(=O)c1c(C)[nH]c(C(=O)OCC(=O)N(CC(C)C)c2c(N)n(Cc3ccccc3)c(=O)[nH]c2=O)c1C,0.1,-2.7,13.4,6.1,3.8,6.5
CCOc1ccc(S(=O)(=O)N2CCCCC2)cc1NC(=O)C1CCC1,-12.0,38.1,-17.2,-6.4,-14.7,10.3
CCCCNC(=S)Nc1ccc2nc3n(c(=O)c2c1)CCCCC3,-1.0,-25.7,-2.0,-11.8,0.5,-31.9
CC(C)N(Cc1ccccc1)C(=O)COC(=O)c1cc(S(=O)(=O)N(C)C)ccc1N1CCCC1,6.2,27.4,6.5,14.0,-1.3,9.3
CN(N=O)c1ccc(CC2CCc3ccccc32)cc1 (stereo not drawn),-79.9,-224.6,-56.3,-26.8,-4.1,-34.5
COc1ccc(OC)c(Nc2nc(NCCO)c3ccccc3n2)c1,-7.9,14.0,-0.3,-15.8,-12.0,-33.7
O=C(CN1C(=O)C2C3CC(C(Br)C3Br)C2C1=O)N1CCN(Cc2ccccc2)CC1 (stereo not drawn),2.2,-8.0,-21.5,-11.6,0.1,-18.4
O=C(CNC(=O)c1cccs1)c1ccc(Cl)cc1,-122.0,-303.1,8.2,-52.4,4.6,23.4
CCOC(=O)CSC1=NC(=O)/C(=C/c2ccc(OC)cc2)S1,81.7*,101.9*,-74.5,8.9,-17.4,-8.2
Cc1cc(C(=O)CSc2nnc(-c3ccco3)o2)c(C)n1-c1ccc2c(c1)OCCO2,21.6,8.2,15.2,42.5,14.0,42.5
COc1ccc(/C=C2\CCCCC2=O)cc1,-14.1,-60.7,-12.6,-3.6,-5.4,-23.4
Cc1ccc(-c2nc3ccccc3nc2-c2ccccc2)cc1,-9.1,2.5,-1.0,13.0,0.4,95.8*
CC(c1ccccc1)N1C(=O)c2ccc(C(=O)Nc3ccc(Br)cc3C(=O)O)cc2C1=O (stereo not drawn),-2.7,9.8,64.5*,4.4,-0.8,10.2
SMILES,MITF TRPM1 inh,Peg3 promoter,TROY NFkB inh,Shn3 inh set2,EBV LMP1 NFkB,TWEAK-Fn14 inh
O=C(N/N=C(\c1ccccc1)c1cccnc1)c1cccc(F)c1,90.0*,52.6*,-50.6,94.7*,46.2*,-0.2
CCOC(=O)C(CC)(CC)C(=O)/C=C/c1cccc(Br)c1,29.9,109.0*,2.2,72.7,-27.0,59.4*
O=C(/C=C/Nc1ccc(Br)cc1F)c1ccccc1,28.2,22.0,76.0*,26.3,65.3*,86.2*
Cc1ccc(NC(=O)C2CCCN(S(=O)(=O)c3c(C)noc3C)C2)cc1 (stereo not drawn),4.1,13.5,13.4,85.1*,1.3,8.6
Cc1cccc(C#CC2=CC(=O)CC(C)(C)C2)c1,.,-13.7,-45.4,-47.8,-15.9,-7.3
CNC(=O)Nc1ccccc1C(=O)NCc1ccccc1,3.4,14.6,-6.8,5.1,7.3,62.2*
COc1ccccc1NC(=O)NCc1ccco1,-6.7,-10.7,-10.9,27.8,-7.0,-6.3
O=C(Nc1ccc2c(c1)OCO2)C1CC(=O)N(c2ccccc2)C1 (stereo not drawn),0.1,2.0,2.9,-1.2,5.4,-3.4
COc1cccc(C=C(C(C)=O)C(=O)c2ccccc2)c1,.,.,13.9,.,.,51.1*
COc1ccc2c(c1)c(C(C)=O)c(C)n2CCc1ccc(OC)c(OC)c1,4.1,16.3,-18.9,-9.3,6.8,-26.3
Cc1nc(Nc2ccc(Cl)c(Cl)c2)sc1C(=O)Nc1ccccc1,-5.1,-42.5,38.1,57.1,-3.8,84.2*
CN(Cc1ccc(C(F)(F)F)cc1)C(=O)C1CC(=O)N(Cc2ccco2)C1 (stereo not drawn),3.2,-3.9,8.2,-17.3,-6.8,3.8
CCOc1ccc(S(=O)(=O)NCc2ccc3c(c2)OCO3)cc1NC(C)=O,3.8,14.7,18.0,0.4,-3.1,6.1
CC(=O)c1ccccc1NC(=O)COC(=O)c1cc(C)oc1C,-10.9,-0.8,6.6,18.7,3.8,-15.4
CC(C)c1nn2c(=O)cc(COc3cccc(NC(=O)c4ccco4)c3)nc2s1,-2.6,4.8,-12.4,-4.2,1.8,-7.3
COc1cc(N2C(=O)C=CC2=O)ccc1N1C(=O)C=CC1=O,73.8*,110.9*,11.0,97.6*,48.8*,-14.4
CC(Sc1nnc(N)s1)C(=O)Nc1ccc2c(c1)OCCO2 (stereo not drawn),-11.6,-21.1,-10.5,0.2,2.1,1.3
C/C(=N\NC(=O)c1ccc(Cl)cc1)c1cccs1,-40.4,-65.2,-49.3,-21.2,18.1,41.4
O=C(CCOc1ccccc1)Nc1ccc(Cl)c(S(=O)(=O)N2CCOCC2)c1,0.0,15.5,5.6,-7.0,1.9,-5.8
